From PubChem
Most compounds without a hit are left out; they make up all but 3.7% or so of the library.
BoNT-A LC inh2 – inhibitors of Botulinum neurotoxin A light chain protease. multiplex microsphere protease substrate cleavage, flow cytometry. inhibition, % at 10 µM. hit rate 0.17% among 360,000. AID 588499; also: plate controls were buffer without enzyme for full effect and enzyme alone for no effect
Anthrax LF inh2 – anthrax lethal factor protease inhibition. hit rate 0.12% among 360,000. inhibition, % at 10 µM. P15917. multiplex microsphere protease cleavage assay, LF; also: plate controls were buffer without enzyme for full effect and enzyme alone for no effect
Target sequence (P15917 whole entry, looked up): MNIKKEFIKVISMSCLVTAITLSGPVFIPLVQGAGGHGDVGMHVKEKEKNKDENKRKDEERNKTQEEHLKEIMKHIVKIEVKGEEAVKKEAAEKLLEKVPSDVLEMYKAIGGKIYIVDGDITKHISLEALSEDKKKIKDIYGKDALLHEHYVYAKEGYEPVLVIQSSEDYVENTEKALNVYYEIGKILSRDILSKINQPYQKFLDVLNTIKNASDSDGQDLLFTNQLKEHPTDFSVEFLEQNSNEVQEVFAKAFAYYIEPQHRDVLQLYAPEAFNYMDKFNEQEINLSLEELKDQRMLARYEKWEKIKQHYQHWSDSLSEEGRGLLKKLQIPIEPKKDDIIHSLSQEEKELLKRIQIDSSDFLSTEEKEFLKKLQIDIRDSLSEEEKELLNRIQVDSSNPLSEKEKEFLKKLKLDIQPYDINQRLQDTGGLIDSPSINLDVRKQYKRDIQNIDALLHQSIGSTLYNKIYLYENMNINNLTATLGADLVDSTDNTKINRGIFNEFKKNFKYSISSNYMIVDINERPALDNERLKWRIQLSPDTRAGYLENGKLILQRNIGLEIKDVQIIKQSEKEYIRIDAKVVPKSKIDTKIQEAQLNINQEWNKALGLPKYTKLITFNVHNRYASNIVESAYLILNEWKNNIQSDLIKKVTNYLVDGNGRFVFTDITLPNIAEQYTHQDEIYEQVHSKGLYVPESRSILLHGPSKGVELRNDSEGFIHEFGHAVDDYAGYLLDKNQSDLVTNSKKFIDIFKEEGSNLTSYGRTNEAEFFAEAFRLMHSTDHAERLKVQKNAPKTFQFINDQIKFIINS
MazF activator – increases E. coli MazEF RNase cleavage of RNA; FAM/BHQ RNA-DNA oligo cleavage fluorescence, 5 h; activation, % at 20 µM; hit rate 0.32% among 350,000; AID 504720; in the data active = activation above about 50%
Bead autofluor – counter-screen for toxin protease inhibitors: compound fluorescence; compound autofluorescence counterscreen, microsphere flow cytometry; hits give high values; fluorescence intensity (concentration not given with the values); hit rate 3.1% among 360,000; AID 624483; in the data active = fluorescence intensity above about 16000; inconclusive = no clear call, values can overlap the other calls
BoNT F protease – BoNT F light chain protease inhibition; hit rate 0.22% among 360,000; inhibition, % at 10 µM; Multiplex microsphere protease cleavage assay, flow cytometry; AID 588497; in the data active = inhibition above about 35%, passing the limit was not always enough; inconclusive = no clear call, values can overlap the other calls; also: plate controls were buffer without enzyme for full effect and enzyme alone for no effect
Active calls of the source: *. Rule as the data show it, unless noted: active = inhibition above about 30%; inconclusive = no clear call, values can overlap the other calls; inactive = below that.

FC(F)(F)c1cccc(Cn2nnnc2-c2cccc(C(F)(F)F)c2)c1 was read as BoNT-A LC inh2 inconclusive, Anthrax LF inh2 0, MazF activator -5, Bead autofluor 24655* and BoNT F protease -8.
For Cc1cc(C)nc(Sc2ncnc3c2oc2ccccc23)n1 the results were BoNT-A LC inh2 2, Anthrax LF inh2 0, MazF activator 1, Bead autofluor 21474* and BoNT F protease 3.
Cc1sc(-c2ccccn2)nc1OC(=O)c1ccc(F)cc1F was read as BoNT-A LC inh2 2, Anthrax LF inh2 -1, MazF activator 2, Bead autofluor 3596 and BoNT F protease 9.
`CC(=O)Nc1ccc(SCC(=O)N(CCC#N)c2ccc(C)cc2)cc1` gave BoNT-A LC inh2 -2, Anthrax LF inh2 -2, MazF activator 4, Bead autofluor 16531* and BoNT F protease -6.
For COc1cc(OC)cc(-c2nc3ccccc3s2)c1 the results were BoNT-A LC inh2 -2, Anthrax LF inh2 2, MazF activator -11, Bead autofluor 23472* and BoNT F protease -6.
`CCC(C)(C)NC(=O)CN(C(=O)C(=O)Nc1ccc2c(c1)OCCO2)C1CC1` gave BoNT-A LC inh2 -2, Anthrax LF inh2 15, MazF activator 11, Bead autofluor 3193 and BoNT F protease -3.
CS(=O)(=O)N(Cc1ccccc1)c1ccccc1C(=O)N1CCN(c2ccccc2)CC1 was read as BoNT-A LC inh2 -1, Anthrax LF inh2 0, MazF activator 2, Bead autofluor 10606 and BoNT F protease 3.
COc1cccc(C2=NOC(C(=O)Nc3ccc(OC)c(OC)c3)C2)c1 (centres undefined) was read as BoNT-A LC inh2 1, Anthrax LF inh2 0, MazF activator 6, Bead autofluor 10066 and BoNT F protease -2.
`Cc1ccc(C(=O)NCCC(=O)N2CCC3(CC2)NCCc2[nH]cnc23)cc1C` gave BoNT-A LC inh2 1, Anthrax LF inh2 0, MazF activator 11, Bead autofluor 5600 and BoNT F protease -5.
COc1ccc(C(C)=O)cc1CSc1nnc(C)n1-c1ccccc1 was read as BoNT-A LC inh2 2, Anthrax LF inh2 2, MazF activator -1, Bead autofluor 7580 and BoNT F protease 10.
O=C(NC(=S)Nc1ccccc1Cl)c1cncc(Br)c1 was read as BoNT-A LC inh2 0, Anthrax LF inh2 0, MazF activator 0, Bead autofluor 4073 and BoNT F protease inconclusive.
`CC(=O)Nc1cccc(OCC(=O)NC(C)c2ccc3ccccc3c2)c1` (centres undefined) gave BoNT-A LC inh2 -2, Anthrax LF inh2 8, MazF activator 7, Bead autofluor 4037 and BoNT F protease -33.
COc1cccc(-c2csc(N3CCN(S(=O)(=O)c4ccc(F)cc4)CC3)n2)c1 was read as BoNT-A LC inh2 2, Anthrax LF inh2 -7, MazF activator -5, Bead autofluor 21656* and BoNT F protease 1.
For COc1ccc(N2CCN(c3oc(-c4ccccc4OC)nc3C#N)CC2)cc1 the results were BoNT-A LC inh2 -3, Anthrax LF inh2 -4, MazF activator 4, Bead autofluor 21565* and BoNT F protease -5.
For Cc1ccc2c(c1)sc1nc(=O)n(-c3ccc(Cl)c(Cl)c3)c(=O)n12 the results were BoNT-A LC inh2 inconclusive, Anthrax LF inh2 -2, MazF activator -11, Bead autofluor 22447* and BoNT F protease -5.
For CC1CCCCC1NC(=O)COc1ncnc2sccc12 (centres undefined) the results were BoNT-A LC inh2 -3, Anthrax LF inh2 -14, MazF activator 5, Bead autofluor 7022 and BoNT F protease -1.
For Cc1cccc(C)c1NC(=O)Cn1c(=O)n(CCCC(=O)NCc2ccco2)c(=O)c2sccc21 the results were BoNT-A LC inh2 -6, Anthrax LF inh2 0, MazF activator -1, Bead autofluor 22217* and BoNT F protease -7.
CN(C)c1ccc(/C=N/NC(=O)c2nnn(-c3nonc3N)c2COc2ccc(F)cc2)cc1 was read as BoNT-A LC inh2 3, Anthrax LF inh2 32*, MazF activator -21, Bead autofluor 3819 and BoNT F protease 27.
For Cc1ccc2sc3ccc(NC(=O)c4ccccc4Cl)cc3c(=O)c2c1 the results were BoNT-A LC inh2 8, Anthrax LF inh2 11, MazF activator -5, Bead autofluor 22506* and BoNT F protease 4.
For COc1ccc(C)cc1NC(=O)COC(C)=O the results were BoNT-A LC inh2 0, Anthrax LF inh2 -2, MazF activator 7, Bead autofluor 16638* and BoNT F protease -2.
Cc1ccc(S(=O)(=O)NCC(c2cccnc2)N2CCc3ccccc32)cc1 (centres undefined) was read as BoNT-A LC inh2 0, Anthrax LF inh2 -3, MazF activator 6, Bead autofluor 5703 and BoNT F protease -5.
Screening Cc1cc(N2CCN(Cc3ccccc3)CC2)n2nc(C)c(-c3ccccc3)c2n1 returned BoNT-A LC inh2 -5, Anthrax LF inh2 -4, MazF activator -5, Bead autofluor 22404* and BoNT F protease -10.
`COc1cc(C(=S)N2CCCCC2)ccc1O` gave BoNT-A LC inh2 0, Anthrax LF inh2 -4, MazF activator 6, Bead autofluor 7223 and BoNT F protease -8.
`O=C(Nc1cccc(C(F)(F)F)c1)C1CC(=O)N(Cc2ccco2)C1` (centres undefined) gave BoNT-A LC inh2 0, Anthrax LF inh2 -5, MazF activator 3, Bead autofluor 3413 and BoNT F protease -6.
COc1ccc(-c2cc(C3CCN(c4ccc(C(C)=O)cc4[N+](=O)[O-])CC3)[nH]n2)cc1 was read as BoNT-A LC inh2 0, Anthrax LF inh2 -12, MazF activator 3, Bead autofluor 5963 and BoNT F protease -1.
`C=CCn1c(C)cc(C)c(C#N)c1=O` gave BoNT-A LC inh2 0, Anthrax LF inh2 -5, MazF activator 6, Bead autofluor 22789* and BoNT F protease 1.
`COc1ccccc1OCc1ccc(C(=O)N2N=C(C(F)F)CC2(O)C(F)F)o1` (centres undefined) gave BoNT-A LC inh2 -3, Anthrax LF inh2 -1, MazF activator 0, Bead autofluor 16851* and BoNT F protease -4.
Screening CCOC(=O)C(NC(=O)CC(C)C)(Nc1cc(C)on1)C(F)(F)F (centres undefined) returned BoNT-A LC inh2 -2, Anthrax LF inh2 -2, MazF activator 0, Bead autofluor 22923* and BoNT F protease -1.
For COc1ccccc1NC(=O)COC(=O)c1ccc(S(=O)(=O)N2CCCCCC2)cc1 the results were BoNT-A LC inh2 0, Anthrax LF inh2 -2, MazF activator 7, Bead autofluor 3239 and BoNT F protease -5.
O=C(CN1CCc2ccccc2C1)NCc1ccco1 was read as BoNT-A LC inh2 3, Anthrax LF inh2 -8, MazF activator 1, Bead autofluor 19256* and BoNT F protease 3.
Screening CCOC(=O)Cn1nnc(-c2ccc(S(C)(=O)=O)cc2)n1 returned BoNT-A LC inh2 0, Anthrax LF inh2 -2, MazF activator -3, Bead autofluor 23651* and BoNT F protease -2.
COc1cc(SC)ccc1C(=O)NCc1ccc(C)cc1 was read as BoNT-A LC inh2 2, Anthrax LF inh2 -2, MazF activator -9, Bead autofluor 19956* and BoNT F protease 3.
